Experimental findings from PubChem BioAssay AID430 (Sanford-Burnham Center for Chemical Genomics, 2006) are described below.

The campaign covered roughly 63,000 compounds. About 1,100 (1.7%) were called active. Cut-off read from the data, not from the text of the source: active = cytotoxicity above about 50%; inactive = the rest. What follows is part of a selection rich in actives, with near analogues and random picks from the rest. Measured potencies and affinities stand elsewhere.

The nature of this assay: HPDE-C7 pancreatic duct cell viability loss – fluorescence, HTS (AID 430).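 Note: cells exposed to compound for 48 hours before viability readout; 0% = vehicle and 100% = reference cytotoxic drug.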 The conditions noted are these: HPDE-C7 pancreatic duct cells viability, at 10 µM, active compounds read high.
As for `COc1ccc(C(=O)N(Cc2nc(-c3ccc(C)cc3)no2)C2CCCCC2)cc1OC`, the cytotoxicity was 9.2% (inactive). Under `CCc1ccc(-c2nc(CN3CCC(C(=O)NCCN(CC)c4ccccc4)CC3)c(C)o2)cc1` stands 47.3% (inactive). In the case of `N=c1c2c(-c3ccccc3)c(-c3ccccc3)n(Cc3ccco3)c2ncn1CCN1CCOCC1`, the cytotoxicity was 29.6% (inactive). Regarding `Cc1cccc(NC(=O)c2cc3n(n2)C(C(F)(F)F)CC(c2ccc4c(c2)OCO4)N3)c1` (stereo unspecified), the cytotoxicity is 74.1% (active). For the molecule `CN(C)c1ccc(-c2nn3c(-c4ccccc4Cl)nnc3s2)cc1`, the cytotoxicity is 63.8% (active). `O=C(Nc1nnc(C2CC2)o1)c1ccc(S(=O)(=O)N2CCCc3ccccc32)cc1`: the cytotoxicity is 73.6% (active). Under `Cc1ccc(O)c(C(=O)c2cnc3c(c2)CN(CCC(C)C)C(=O)N3)c1` stands -5.5% (inactive); under `CCOc1cc(S(=O)(=O)n2c(C)nc3ccccc32)ccc1F`, 2.2% (inactive); under `CCOC(=O)N1CCN(C(=O)c2cc3sccc3n2C)CC1`, -9.1% (inactive). Take `O=C(c1ccccc1C(=O)N1CCN(c2ccc(F)cc2)CC1)N1CCN(c2ccc(F)cc2)CC1`: the cytotoxicity was 2.5% (inactive). As to `Cc1ccc(-c2csc3nc(C)n(-n4c(C)ccc4C)c(=O)c23)o1`, the cytotoxicity is 10.1% (inactive). Consider `COC(=O)c1ccc2c(=O)n(Cc3ccc4c(c3)OCO4)c(SCC(=O)N3CCCC3)nc2c1`, for which the cytotoxicity was 52.3% (active). For the molecule `CCOC(=O)c1ccc(NC(=O)c2cccc(S(=O)(=O)N3CCOCC3)c2)cc1`, the cytotoxicity was 20.1% (inactive). In the case of `Cc1ccc(C(=O)Nc2nc3ccccc3n2CCN2CCCC2)cc1`, the cytotoxicity was 1.6% (inactive). Take `CCOC(=O)c1sc(NC(=O)c2c(C)nn(Cc3ccccc3)c2C)cc1C`: the cytotoxicity is 72.7% (active). `CN(CCOC(=O)c1ccc2c(c1)OCCO2)Cc1ccccc1`: the cytotoxicity was -14% (inactive). On to `COC(=O)c1c(NC(=O)c2ccc(Br)o2)sc(C)c1C`, for which the cytotoxicity is 11% (inactive). The same measure for `O=C(Cn1cnc2ccccc2c1=O)OCC(=O)c1ccc2c(c1)OCCO2`: 3% (inactive); for `CCc1nc2sc3c(c2c(=O)n1N)CCC3`: 1.2% (inactive). As to `COc1ccc(CNc2nc3c(c(=O)n(Cc4ccc(Cl)cc4)c(=O)n3C)n2C)cc1`, the cytotoxicity is 26.6% (inactive). Consider `Cc1ccc2cccc(OC(=O)c3ccc4c(c3)OCCO4)c2n1`, for which the cytotoxicity is 53% (active). Under `CC(=NCC1CCCO1)C1=C(O)CC(C)(C)CC1=O` (stereo unspecified) stands -12.6% (inactive).

On to `CCOc1ccc(OC(=O)c2cccnc2)cc1`, for which the cytotoxicity is 4.1% (inactive).

Take `C/C(NCCN1CCOCC1)=C(\C#N)C(N)=O`: the cytotoxicity is -5.5% (inactive). Under `COC(=O)c1cc(OC)c(OC)cc1N=CC1=C(O)CC(C)(C)CC1=O` stands 10.3% (inactive); under `c1csc(-c2nn[nH]n2)c1`, -3.1% (inactive).

As for `Cc1cc(C(=O)Nc2nnc(C3CCCCC3)s2)cs1`, the cytotoxicity is 6.3% (inactive). In the case of `O=C(NCC(=O)N(c1ccc(F)cc1)C(C(=O)NCC1CCCO1)c1ccccc1)c1ccco1` (stereo unspecified), the cytotoxicity is -7.1% (inactive). With `Cc1cccc(N2CCN(C(=O)C3CCCN(S(=O)(=O)c4c(C)noc4C)C3)CC2)c1C` (stereo unspecified), the cytotoxicity was -2% (inactive).

As for `O=C(c1cccs1)N1CCC(c2ccccc2)C1` (stereo unspecified), the cytotoxicity was 5.4% (inactive). The same measure for `Cc1cccc(S(=O)(=O)c2c(N)n(/N=C/c3ccco3)c3nc4ccccc4nc23)c1`: 26.6% (inactive); for `Cc1ccc(Nc2nc(N3CCOCC3)nc(N3CCOCC3)n2)cc1`: 8.7% (inactive). For `CCCCP(=O)(CCCC)Cc1ccccc1O`, the cytotoxicity is -0.6% (inactive). `COCCCn1c(=O)c2ccccc2c2ccccc2c1=O`: the cytotoxicity is -14.8% (inactive). For the molecule `O=C(c1ccc(S(=O)(=O)N2CCOCC2)cc1)N1CCc2ccccc2C1`, the cytotoxicity is -7.6% (inactive). Under `COCCN(CCOC)C(=O)CCn1c(=O)oc2ccccc21` stands -0.2% (inactive).

`Cc1cccc2cc3c(nc12)SC(=NCC1CCCO1)N(Cc1ccco1)C3` (stereo unspecified): the cytotoxicity was 53.7% (active). For the molecule `O=C(Nc1nc2c(s1)CCc1ccccc1-2)c1ccco1`, the cytotoxicity is 15.6% (inactive). As for `COc1c(Br)cc(Br)cc1/C=N/n1c(C)nnc1C`, the cytotoxicity is 2.9% (inactive). For `COc1cccc(Oc2nnnn2-c2ccccc2)c1`, the cytotoxicity was -23% (inactive). Under `O=C(COC(=O)C1c2ccccc2Oc2ccccc21)NC1CCS(=O)(=O)C1` (stereo unspecified) stands -3.2% (inactive); under `O=C(CSc1nc2ccccc2s1)Nc1ncccn1`, -3.2% (inactive); under `Cn1c(=O)c2c(-c3ccccc3)n(CCCN3CCOCC3)cc2n(C)c1=O`, -14% (inactive). Turning to `CN(C)S(=O)(=O)c1ccc(-c2ccccc2)cc1`, the cytotoxicity is -2.3% (inactive).

Take `COc1ccc(S(=O)(=O)Nc2cc(C)ccc2OC)cc1C`: the cytotoxicity is 1.8% (inactive).

On to `Oc1ccc(N=Cc2ccc(O)c(O)c2)cc1`, for which the cytotoxicity is 18% (inactive).

`COc1ccc(-n2nc(C(=O)NCc3ccco3)c3c4ccccc4n(C)c3c2=O)cc1Cl`: the cytotoxicity is 2.9% (inactive). For `Cc1ccc2c(c1)c1ncnc(N3CCOCC3)c1n2C`, the cytotoxicity is -13.7% (inactive). Under `COCCN1C(=O)C(=O)/C(=C(/O)c2ccc(OC(C)C)cc2)C1c1cccnc1` (stereo unspecified) stands -2.7% (inactive). Turning to `CC[C@]1(O)C[C@@H]2CN(CCc3c([nH]c4ccccc34)[C@@](C(=O)OC)(c3cc4c(cc3OC)N(C)[C@H]3[C@@](O)(C(=O)OC)[C@H](OC(C)=O)[C@]5(CC)C=CCN6CC[C@]43[C@@H]65)C2)C1`, the cytotoxicity is 67.3% (active). On to `CCOc1cc2[nH]c(=O)n(CCC(=O)N3CCN(c4ccccc4OC)CC3)c(=O)c2cc1OCC`, for which the cytotoxicity was -8.1% (inactive).

As to `O=C(OCc1nnc(-c2ccccc2)o1)c1cc(=O)c2ccccc2o1`, the cytotoxicity is 1.2% (inactive).

Take `Cc1ccc2nc(N3CCC(C(=O)O)CC3)nc(-c3ccccc3)c2c1`: the cytotoxicity was -3.3% (inactive). Under `CCN(CC)C(=O)CSC1=C(C#N)C(c2ccco2)C(C(=O)OCCOC)=C(C)N1` (stereo unspecified) stands -11% (inactive); under `CCOC(=O)C1CCN(C(=O)c2cc(S(=O)(=O)N3CCOCC3)c(Cl)cc2Cl)CC1`, 3.3% (inactive). As for `COc1ccc(-c2ccc(SCC(=O)NCc3ccco3)nn2)cc1OC`, the cytotoxicity was 7.2% (inactive). As for `CCOC(=O)C1CCN(C(=O)CSc2n[nH]c(=O)[nH]c2=O)CC1`, the cytotoxicity was 9.8% (inactive).

In the case of `CCOC(=O)c1sc(NC(=O)CSc2n[nH]c(-c3ccccc3)n2)c(C#N)c1C`, the cytotoxicity was 4.4% (inactive). Regarding `COCCCN1C(=O)c2[nH]nc(-c3ccccc3O)c2C1c1cccc(Cl)c1` (stereo unspecified), the cytotoxicity is 13.3% (inactive). For `CCn1cnc2scc(-c3ccccc3)c2c1=O`, the cytotoxicity is -9.7% (inactive). As for `COc1ccc(NC(=O)C2CCCN(c3c4c(nc5ncnn35)CCC4)C2)cc1` (stereo unspecified), the cytotoxicity is -37.1% (inactive).

With `COC(=O)COc1ccc(S(=O)(=O)NCCC2=CCCCC2)cc1`, the cytotoxicity was 18.8% (inactive).

Turning to `O=C(CCNS(=O)(=O)c1cccs1)NCc1ccco1`, the cytotoxicity is -2.8% (inactive). For `Cc1ccc(S(=O)(=O)Nc2ccc(S(=O)(=O)N3CCCC3)cc2)cc1`, the cytotoxicity is 8.3% (inactive). `COC(=O)CCCCCNc1ccc(C(=O)OC)cc1N`: the cytotoxicity was -12.1% (inactive). The same measure for `CCN(CC)C(=O)CSc1nc(C)cc(-c2cccs2)c1C#N`: 9.8% (inactive); for `CCCCCn1c(N(C)Cc2ccccc2)nc2c1c(=O)[nH]c(=O)n2C`: -0.6% (inactive). For `Cc1cnc(C(=O)Nc2ccc(N3CCOCC3)cc2)cn1`, the cytotoxicity was 1.3% (inactive). For the molecule `O=C(c1cccc(Cl)c1)N1CCN(c2ccccn2)CC1`, the cytotoxicity was -14.9% (inactive). In the case of `CCc1c(O)nc(SCC(=O)Nc2ccc(OC)cc2)n(C2CCCCC2)c1=O`, the cytotoxicity is -8.3% (inactive). The same measure for `COCCn1c(N)c(C(=O)NCc2cccs2)c2nc3ccccc3nc21`: -11.2% (inactive). In the case of `O=C1c2oc3ccc(F)cc3c(=O)c2C(c2ccccc2)N1CC1CCCO1` (stereo unspecified), the cytotoxicity is -14.4% (inactive). With `CC(=O)Nc1ccc(S(=O)(=O)N2CCN(c3cc(C)nc4ccccc34)CC2)cc1`, the cytotoxicity was 2.1% (inactive). In the case of `Nc1nnc2c(n1)CCCC2`, the cytotoxicity is 2.7% (inactive). For `Cn1c(NCCCN2CCOCC2)nc2c1c(=O)n(Cc1ccc(Cl)c(Cl)c1)c(=O)n2C`, the cytotoxicity is 44% (inactive). Turning to `O=C(O)CSc1ncn[nH]1`, the cytotoxicity was 1% (inactive). `CCN1CCN(c2ncc(C(=O)Nc3cc(Cl)c(OC)cc3OC)c3ccccc23)CC1`: the cytotoxicity was 16% (inactive). Take `Cc1ccc(-c2nnc3n2N=C(c2ccccc2)CS3)cc1`: the cytotoxicity was -4.2% (inactive).

Regarding `CCOc1ccc(-c2noc(-c3cccnc3)n2)cc1OC`, the cytotoxicity was 0.1% (inactive). For the molecule `CCOc1ccc(CCNC(=O)Cn2c(-c3nonc3N)nc3ccccc32)cc1OCC`, the cytotoxicity was -22.9% (inactive). Take `COc1ccccc1N1CCN(C(=O)c2ccc3nc(-c4ccco4)c(-c4ccco4)nc3c2)CC1`: the cytotoxicity was 8.9% (inactive). Regarding `OC1CCCN(Cc2cccc3ccccc23)C1` (stereo unspecified), the cytotoxicity was 4.1% (inactive). On to `O=C(CN1CCN(c2ccc(F)cc2)CC1)Nc1ccc(-n2cnnn2)cc1`, for which the cytotoxicity was 16.2% (inactive). Take `CCN1CCN(c2ncc(C(=O)Nc3ccccc3C(=O)OC)c3ccccc23)CC1`: the cytotoxicity is 25.8% (inactive). As to `O=C(c1cc(F)c(F)cc1Cl)N1CCCCC1`, the cytotoxicity was -3% (inactive). Consider `CCOC(=O)Cc1csc(NC(=O)CCS(=O)(=O)Cc2ccccc2)n1`, for which the cytotoxicity is 0% (inactive). Regarding `Cc1cc(C)c(C#N)c(SCS(=O)Cc2ccc(Cl)cc2)n1` (stereo unspecified), the cytotoxicity was 50.3% (active).

On to `CCOC(=O)c1ccc(NC(=O)CN2CCN(c3ccccc3)CC2)cc1`, for which the cytotoxicity is 6% (inactive). Under `O=C(c1cccc(OC(F)F)c1)N1CCN(c2ncccn2)CC1` stands -14.1% (inactive); under `COc1cc2c3c(c1)C1(C(=O)N3C(C)(C)C=C2C)C(C#N)=C(N)Oc2cc(O)ccc21` (stereo unspecified), -9.2% (inactive). Turning to `CCC1CCCCN1C(=O)COC(=O)c1ccc(S(=O)(=O)N2CCOCC2)cc1` (stereo unspecified), the cytotoxicity is -5% (inactive). Consider `Cc1cc(C)nc(SCC(=O)c2ccc(O)cc2O)n1`, for which the cytotoxicity is -21% (inactive).

Consider `CCc1nc(Nc2ccncc2)c2oc3ccccc3c2n1`, for which the cytotoxicity was 67.4% (active).

Consider `O=C(c1cc(-c2ccc3c(c2)OCO3)on1)N1CCN(c2ccccc2)CC1`, for which the cytotoxicity is 20.6% (inactive). Regarding `COc1ccc(S(=O)(=O)N(CC(=O)N2CCOCC2)c2cc(Cl)ccc2OC)cc1OC`, the cytotoxicity is -21.9% (inactive). Consider `O=C(c1ccc2ccccc2c1)N1CCN(c2ccc(O)cc2)CC1`, for which the cytotoxicity was 50.3% (active). Under `O=C(O)CSc1cccc2cccnc12` stands -7.9% (inactive).

Regarding `O=C(c1ccc2c(=O)n(-c3ccccc3)c(=O)[nH]c2c1)N1CCCCC1`, the cytotoxicity was -2.4% (inactive). The same measure for `O=C(CN(Cc1ccco1)C(=O)CNS(=O)(=O)c1ccc(F)cc1)NCc1ccc(F)cc1`: -4% (inactive); for `O=c1[nH]c(NCCCO)nc2c1C1(CCCC1)Cc1ccccc1-2`: 23.9% (inactive). On to `CC(NC(=O)c1noc2c1CCCC2)c1ccccc1` (stereo unspecified), for which the cytotoxicity was 4.7% (inactive).
